Screens: PubChem BioAssay, several laboratories
In the library only some 1.7% were active in any assay of this set; here they are far more common.
PfHsp40 yeast: rescue of PfHsp40-mediated yeast toxicity; S. cerevisiae expressing PfHsp40, growth rescue, ATP luminescence; growth rescue, % at 12.5 µM; actives 0.68% (n = 340,000); AID 504582; in the data active means growth rescue above about 28%, passing the limit was not always enough;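 further: yeast W303a lacking pdr1 and pdr3 grown in galactose medium; growth measured after three days at 30 °C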
PriA SSB inh: blocks PriA binding to SSB C-terminal tail. AlphaScreen SSBct-PriA binding, biotinylated peptide. inhibition, % at 33 µM. actives 0.6% (n = 430,000); in the data active means inhibition mostly above about 37%, no sharp cut-off; inactive means mostly below about 20%;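 further: plate controls were negative control peptide for no effect and reference peptide for full effect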
BJeLR viability: BJeLR cell viability loss; inhibition, % (concentration not given with the values); AID 1554; actives 0.17% (n = 300,000); BJeLR (HRASV12) viability, CellTiter-Glo ATP luminescence, 48 h; in the data active means inhibition above about 50%
PrP UTR inh: inhibition of PrP 5' UTR reporter expression; cell-based PrP 5' UTR mRNA reporter, plate reader; AID 488862; inhibition, % (no concentration beside the values); actives 0.35% (n = 340,000); in the data active means inhibition above about 52%; further: 0 = median of the neutral control wells
PrPC TRFRET: cell surface PrPC inhibition, primary TR-FRET screen; AID 720596; TR-FRET read-out; P04156; inhibition, % at 13.8 µM; actives 0.43% (n = 370,000); in the data active means inhibition above about 24%; further: 0% = median of the test wells and 100% = reference compound wells
Y pestis TopoI: inhibitors of Yersinia pestis topoisomerase I | activity, % at 10 µM | actives 0.064% (n = 360,000) | Y. pestis Topo-I cleavage product accumulation, plate reader | AID 504884; in the data active means activity above about 50%, passing the limit was not always enough
* = called active by the depositor.

How did Cn1c(C(=O)Nc2nc(-c3ccccn3)cs2)cc2ccccc21 do in these assays?
PriA SSB inh: 92.8*

What do the screens show for `CC(C)S(=O)(=O)c1cccc(C(=O)Nc2nnc(Cc3cccs3)o2)c1`?
PriA SSB inh: 41.0*

What do the screens show for `CN(C)CCOc1ccc(-c2c(-c3ccsc3)sc3ccccc23)cc1`?
PfHsp40 yeast: 90.7*; PriA SSB inh: 17.1; PrP UTR inh: -8.0; PrPC TRFRET: -3.9; Y pestis TopoI: -11.7

What do the screens show for `O=C(NCCOc1cccc(C(F)(F)F)c1)c1ccccc1[N+](=O)[O-]`?
PriA SSB inh: 9.0

Results for COc1cc(C2NC(=O)NC(c3ccccc3)=C2C(C)=O)ccc1OCC#N (stereo not drawn) ?
PfHsp40 yeast: -0.1; PriA SSB inh: -6.5; BJeLR viability: 5.5; PrP UTR inh: 0.4; PrPC TRFRET: 8.1; Y pestis TopoI: -1.8

What do the screens show for `O=C(CCl)N=c1sccn1Cc1ccccc1Cl`?
PfHsp40 yeast: 0.2; PriA SSB inh: -3.5; BJeLR viability: 110.1*; PrP UTR inh: -17.2; PrPC TRFRET: 0.9; Y pestis TopoI: 1.3

Results for Cn1nnc2c(SCc3cccnc3)ncnc21 ?
PriA SSB inh: -19.0

What do the screens show for `CCCCOc1ccc(C(=O)NCC2CCN(Cc3ccco3)CC2)cc1`?
PriA SSB inh: -11.0

Results for O/N=C\c1ccccc1Oc1ccc(F)cc1 ?
PfHsp40 yeast: 58.8*; BJeLR viability: -4.3; PrP UTR inh: -24.9; PrPC TRFRET: 7.7; Y pestis TopoI: -13.1

Results for Cc1ccc(S(=O)(=O)Nc2ccc3c4c(cccc24)CC3)c(C)c1 ?
PfHsp40 yeast: 0.8; PriA SSB inh: 16.8; BJeLR viability: 27.6; PrP UTR inh: -26.3; PrPC TRFRET: 6.9; Y pestis TopoI: 13.9

Results for Cc1ccc2ncc(C(=O)N3CCN(c4ccccc4Cl)CC3)c(=O)n2c1 ?
PriA SSB inh: -7.0

How did Cc1cc(Nc2ccccc2)nn1C(=O)c1ccccc1 do in these assays?
PfHsp40 yeast: 238.5*; PriA SSB inh: -53.1; BJeLR viability: 0.6; PrP UTR inh: -19.4; PrPC TRFRET: -6.1; Y pestis TopoI: -4.2

How did CSc1ccc(-c2nc(SCC(=O)NC[C@H]3CCCO3)c(-c3ccccc3)[nH]2)cc1 do in these assays?
PriA SSB inh: 13.0

How did CC(=O)Nc1nc(C)c(C(C)=O)s1 do in these assays?
PfHsp40 yeast: -1.1; PriA SSB inh: -1.7; BJeLR viability: 0.6; PrP UTR inh: -12.6; PrPC TRFRET: 6.7; Y pestis TopoI: 3.4

Results for O=c1oc(-c2ccccc2)cc2ccccc12 ?
PriA SSB inh: -18.0; PrPC TRFRET: 1.5; Y pestis TopoI: -6.8

How did COc1ccc(CCC(=O)NCCn2ccnc2C2CC2)cc1 do in these assays?
PriA SSB inh: 7.0

What do the screens show for `Cc1cc(C)n(-c2ccc(=O)n(CC(=O)NCCn3nc(-n4cncn4)ccc3=O)n2)n1`?
PriA SSB inh: 0.0

How did NC(=O)c1ccsc1NC(=O)c1ccno1 do in these assays?
PriA SSB inh: -2.0

Results for O=C(/C=C/c1ccc(F)cc1)NCCCN1CCN(CCCNC(=O)/C=C/c2ccc(F)cc2)CC1 ?
PfHsp40 yeast: 37.1*; PriA SSB inh: -5.5; BJeLR viability: 2.1; PrP UTR inh: -6.1; PrPC TRFRET: -2.8; Y pestis TopoI: 1.1

Results for CC(=O)c1ccc(NC(=O)CN2C(=O)COc3ccccc32)cc1 ?
PriA SSB inh: 56.1*

What do the screens show for `COc1cc(Cn2c3ccc(NC(=O)NCc4ccc(F)cc4)cc3c(=O)n2C)ccc1F`?
PrPC TRFRET: 13.2; Y pestis TopoI: 22.7

How did Nc1nn2cc(-c3ccc(Br)cc3)nc2c2ccccc12 do in these assays?
PfHsp40 yeast: 91.1*; PriA SSB inh: -0.6; BJeLR viability: 9.8; PrP UTR inh: -83.3; PrPC TRFRET: 13.3; Y pestis TopoI: 2.4

Results for CS(=O)(=O)N1N=C(c2cccs2)CC1c1ccc2nccnc2c1 (stereo not drawn) ?
PriA SSB inh: 62.0*

What do the screens show for `CON=Cc1ccc(Sc2ccccc2N)c([N+](=O)[O-])c1`?
PriA SSB inh: 52.1*
